Data published in PubChem BioAssay (EPA / NIEHS).
Where “and” joins values, the source holds several entries; their conditions need not be identical. Equal values may be shown once. Inconclusive results are not listed. Some structures have more than one record in an assay (separate samples or runs), and their calls can disagree. Calls of active or inactive are those of the source. The calls were made as follows, unless noted: active = hit-call score of the fitted dose curve at least 0.9, where 1 is the maximum; inconclusive = response in the unintended direction; inactive = score below 0.9.

Experiments:
[1] = ATG_VDRE_CIS: Attagene CIS-FACTORIAL HepG2 Assay for human Vitamin D Receptor Element (VDRE) (AID 2282968; active = hit-call score of the fitted dose curve at least 0.9, where 1 is the maximum; inactive = score below 0.9); conditions: HepG2 VDRE cis-reporter transcription, actives raise or lower the signal
Method in brief: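 Readout is VDRE-driven reporter mRNA reflecting endogenous factor activity in human HepG2 cells, sampled 24 h post-dose. Quantification used labelled RT-PCR products separated by capillary electrophoresis; bidirectional analysis relative to DMSO.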

[2] = target: Nuclear receptor subfamily 1 group I member 3 (Homo sapiens) (UniProt Q14994); assay: ATG_CAR_TRANS: Attagene TRANS-FACTORIAL HepG2 Assay for human Constitutive Androstane Receptor (CAR) (AID 2282969); conditions: HepG2 Attagene TRANS-FACTORIAL CAR reporter;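 also: activators raise reporter mRNA above DMSO so AC50 marks induction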
Sequence of Nuclear receptor subfamily 1 group I member 3 (Homo sapiens) (Q14994 whole entry, looked up, the tested form may be a part): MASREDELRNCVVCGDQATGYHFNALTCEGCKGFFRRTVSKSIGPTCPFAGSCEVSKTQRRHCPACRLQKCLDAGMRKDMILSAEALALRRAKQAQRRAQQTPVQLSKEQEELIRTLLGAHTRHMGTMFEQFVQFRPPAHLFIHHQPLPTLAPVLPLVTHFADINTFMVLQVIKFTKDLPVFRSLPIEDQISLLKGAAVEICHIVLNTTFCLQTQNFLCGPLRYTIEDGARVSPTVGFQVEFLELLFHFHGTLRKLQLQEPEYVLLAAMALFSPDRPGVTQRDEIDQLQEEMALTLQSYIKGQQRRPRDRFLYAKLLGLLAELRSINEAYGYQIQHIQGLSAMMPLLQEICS
Method in brief: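 Signal is reporter mRNA induction relative to DMSO, measured 24 h after dosing by RT-PCR with fluorescent primer extension and capillary electrophoresis. Human HepG2 liver cells carried transiently transfected chimeric NR-Gal4/GAL4-UAS reporter constructs.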

[3] = target: Estrogen receptor (Homo sapiens) (UniProt P03372); assay: ATG_ERa_TRANS: Attagene TRANS-FACTORIAL HepG2 Assay for human Estrogen Receptor alpha (ERa) (AID 2282970); conditions: HepG2 Attagene TRANS ERa GAL4 reporter, mRNA
Sequence of Estrogen receptor (Homo sapiens) (P03372 whole entry, looked up, the tested form may be a part): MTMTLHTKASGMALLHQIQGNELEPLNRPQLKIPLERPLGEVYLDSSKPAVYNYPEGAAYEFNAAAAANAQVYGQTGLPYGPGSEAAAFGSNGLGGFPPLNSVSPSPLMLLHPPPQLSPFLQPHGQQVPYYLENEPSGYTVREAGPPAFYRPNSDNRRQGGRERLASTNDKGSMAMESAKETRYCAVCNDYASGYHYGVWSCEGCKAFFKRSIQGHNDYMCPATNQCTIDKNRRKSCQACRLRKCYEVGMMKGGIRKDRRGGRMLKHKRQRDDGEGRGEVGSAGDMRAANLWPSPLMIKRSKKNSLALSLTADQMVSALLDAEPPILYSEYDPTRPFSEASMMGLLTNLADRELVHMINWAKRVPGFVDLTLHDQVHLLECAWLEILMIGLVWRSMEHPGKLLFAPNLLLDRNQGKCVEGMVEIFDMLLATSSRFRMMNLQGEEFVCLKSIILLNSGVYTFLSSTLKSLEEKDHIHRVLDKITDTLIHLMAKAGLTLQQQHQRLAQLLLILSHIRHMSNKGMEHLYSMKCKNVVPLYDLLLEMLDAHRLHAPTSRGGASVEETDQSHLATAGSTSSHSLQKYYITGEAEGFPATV
Method in brief: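 Transfected HepG2 cells carrying GAL4-UAS-driven reporter units were dosed for 24 hours. Total RNA was reverse-transcribed, reporter sequences PCR-amplified, FAM-labelled, HpaI-digested and resolved by capillary electrophoresis. Increases over DMSO control defined activity.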

[4] = target: Steroid hormone receptor ERR1 (Homo sapiens) (UniProt P11474); assay: ATG_ERRa_TRANS: Attagene TRANS-FACTORIAL HepG2 Assay for human Estrogen-Related Receptor alpha (ERRa) (AID 2282971); conditions: HepG2 Attagene TRANS reporter, ERRa transactivation
Sequence of Steroid hormone receptor ERR1 (Homo sapiens) (P11474 whole entry, looked up, the tested form may be a part): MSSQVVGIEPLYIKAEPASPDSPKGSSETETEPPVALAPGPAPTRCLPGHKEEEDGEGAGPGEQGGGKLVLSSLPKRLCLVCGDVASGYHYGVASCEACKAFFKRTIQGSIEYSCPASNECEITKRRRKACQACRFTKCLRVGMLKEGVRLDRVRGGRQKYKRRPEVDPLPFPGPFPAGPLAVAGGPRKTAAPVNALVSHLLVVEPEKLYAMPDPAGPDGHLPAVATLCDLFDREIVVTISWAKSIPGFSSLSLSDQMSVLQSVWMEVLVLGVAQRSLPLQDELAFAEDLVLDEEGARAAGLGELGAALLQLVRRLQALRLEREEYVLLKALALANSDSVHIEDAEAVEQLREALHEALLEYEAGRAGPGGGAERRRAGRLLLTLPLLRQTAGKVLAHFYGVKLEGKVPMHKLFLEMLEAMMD
Method in brief: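 HepG2 cells were transiently transfected with multiple GAL4-UAS reporter units, then dosed with compound for 24 h. Total RNA was reverse-transcribed, reporter cDNA PCR-amplified and fluorescently labelled, and fragments resolved by capillary electrophoresis; induction was compared with DMSO.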

[5] = target: X-box-binding protein 1 (Homo sapiens) (UniProt P17861); assay: ATG_Xbp1_CIS: Attagene CIS-FACTORIAL HepG2 Assay for human X-box Binding Protein 1 (XBP1) (AID 2282972; active = hit-call score of the fitted dose curve at least 0.9, where 1 is the maximum; inactive = score below 0.9); conditions: HepG2 XBP1 cis-element reporter, Attagene multiplex; actives raise or lower the signal
Sequence of X-box-binding protein 1 (Homo sapiens) (P17861 whole entry, looked up, the tested form may be a part): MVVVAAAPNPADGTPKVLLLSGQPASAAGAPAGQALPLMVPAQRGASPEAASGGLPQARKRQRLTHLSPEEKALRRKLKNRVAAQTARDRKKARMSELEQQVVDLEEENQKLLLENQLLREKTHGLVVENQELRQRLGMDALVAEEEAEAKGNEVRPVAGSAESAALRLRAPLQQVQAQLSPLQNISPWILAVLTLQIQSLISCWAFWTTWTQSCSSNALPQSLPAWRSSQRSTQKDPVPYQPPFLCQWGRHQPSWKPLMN
Method in brief: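 Read-out: fluorescent reporter mRNA fragments resolved by capillary electrophoresis after RT-PCR. Human HepG2 liver cells carried transfected cis-promoter reporter units and were exposed to chemicals for 24 hours. Gain or loss of signal fitted relative to DMSO baseline.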

[6] = target: Glucocorticoid receptor (Homo sapiens) (UniProt P04150); assay: ATG_GR_TRANS: Attagene TRANS-FACTORIAL HepG2 Assay for human Glucocorticoid Receptor (GR) (AID 2282978); conditions: HepG2 Attagene TRANS GR reporter, mRNA transcription;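 also: activators score as hits since higher reporter transcript over DMSO is fitted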
Sequence of Glucocorticoid receptor (Homo sapiens) (P04150 whole entry, looked up, the tested form may be a part): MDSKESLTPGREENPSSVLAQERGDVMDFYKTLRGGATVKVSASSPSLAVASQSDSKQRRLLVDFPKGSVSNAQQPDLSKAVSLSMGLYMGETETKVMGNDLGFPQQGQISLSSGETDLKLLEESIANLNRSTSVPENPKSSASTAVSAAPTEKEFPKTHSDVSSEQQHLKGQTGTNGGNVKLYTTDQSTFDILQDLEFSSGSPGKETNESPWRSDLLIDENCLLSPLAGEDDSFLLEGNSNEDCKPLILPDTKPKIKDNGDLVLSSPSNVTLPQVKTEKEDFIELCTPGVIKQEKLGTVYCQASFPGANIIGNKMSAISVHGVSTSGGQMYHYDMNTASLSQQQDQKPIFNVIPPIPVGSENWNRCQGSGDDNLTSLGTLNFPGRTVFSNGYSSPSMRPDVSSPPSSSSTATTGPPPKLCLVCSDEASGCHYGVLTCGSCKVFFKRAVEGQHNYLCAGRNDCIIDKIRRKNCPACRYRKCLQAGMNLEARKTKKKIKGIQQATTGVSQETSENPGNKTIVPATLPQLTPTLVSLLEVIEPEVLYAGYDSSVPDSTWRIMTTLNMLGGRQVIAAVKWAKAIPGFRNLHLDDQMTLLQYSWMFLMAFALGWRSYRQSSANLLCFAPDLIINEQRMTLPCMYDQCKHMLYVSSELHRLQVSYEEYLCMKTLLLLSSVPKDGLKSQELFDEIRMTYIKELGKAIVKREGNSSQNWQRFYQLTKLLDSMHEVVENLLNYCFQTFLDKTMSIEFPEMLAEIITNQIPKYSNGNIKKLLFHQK
Method in brief: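 Transient MRTU transfection of HepG2 (GAL4-UAS reporters, exogenous NR-GAL4 chimeras), 24 h dosing. Readout: reporter transcript via RT-PCR + capillary electrophoresis fluorescence. Positive direction vs DMSO baseline.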

[7] = ATG_M_19_TRANS: Attagene TRANS-FACTORIAL HepG2 Assay for M19 Transcription Factor (Internal Marker) (AID 2282974); conditions: HepG2 Attagene TRANS-FACTORIAL M19 internal marker reporter
Method in brief: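 24 h chemical exposure of transiently transfected HepG2 (MRTU library). RNA → oligo(dT) RT → PCR → 6-FAM labelling → HpaI cut → CE fluorescence. Positive-direction fit vs DMSO baseline; background internal-marker readout.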

[8] = target: Bile acid receptor (Homo sapiens) (UniProt Q96RI1); assay: ATG_FXR_TRANS: Attagene TRANS-FACTORIAL HepG2 Assay for Farnesoid X Receptor (FXR) (AID 2282979); conditions: HepG2 Attagene TRANS FXR-GAL4 reporter transcription;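 also: hits raise reporter mRNA above DMSO so AC50 marks FXR activation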
Sequence of Bile acid receptor (Homo sapiens) (Q96RI1 whole entry, looked up, the tested form may be a part): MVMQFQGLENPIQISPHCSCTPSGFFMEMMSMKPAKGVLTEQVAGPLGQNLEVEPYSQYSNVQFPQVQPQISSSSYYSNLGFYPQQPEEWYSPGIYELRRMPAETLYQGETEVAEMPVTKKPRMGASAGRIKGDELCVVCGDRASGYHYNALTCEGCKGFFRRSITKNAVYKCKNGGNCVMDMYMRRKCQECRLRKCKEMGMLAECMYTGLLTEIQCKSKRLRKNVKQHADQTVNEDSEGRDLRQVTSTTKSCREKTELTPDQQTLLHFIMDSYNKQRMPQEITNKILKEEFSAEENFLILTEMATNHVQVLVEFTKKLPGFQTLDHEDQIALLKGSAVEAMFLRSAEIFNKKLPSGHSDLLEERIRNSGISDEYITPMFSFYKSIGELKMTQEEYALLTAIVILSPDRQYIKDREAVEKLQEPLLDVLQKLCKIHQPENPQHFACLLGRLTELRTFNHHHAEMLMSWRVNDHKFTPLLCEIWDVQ
Method in brief: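 Chimeric FXR-GAL4 activity in transiently transfected human HepG2 liver cells is scored as induction of reporter mRNA after 24 h of dosing. Detection uses RT-PCR with fluorescent labelling and capillary electrophoresis, with DMSO serving as baseline.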

[9] = ATG_GAL4_TRANS: Attagene TRANS-FACTORIAL HepG2 Assay for GAL4 (Internal Marker) (AID 2282976); conditions: HepG2 Attagene TRANS GAL4 internal marker reporter
Method in brief: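 Fluorescence from capillary electrophoresis of labelled RT-PCR products quantifies reporter mRNA induction after 24 h dosing of HepG2 cells carrying transfected GAL4-UAS reporter transcription units. Vehicle DMSO serves as baseline.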

[10] = target: Estrogen-related receptor gamma (Homo sapiens) (UniProt P62508); assay: ATG_ERRg_TRANS: Attagene TRANS-FACTORIAL HepG2 Assay for human Estrogen-Related Receptor gamma (ERRg) (AID 2282977); conditions: HepG2 Attagene TRANS reporter, ERRg transactivation;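 also: hits increase reporter signal over DMSO so potencies reflect activators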
Sequence of Estrogen-related receptor gamma (Homo sapiens) (P62508 whole entry, looked up, the tested form may be a part): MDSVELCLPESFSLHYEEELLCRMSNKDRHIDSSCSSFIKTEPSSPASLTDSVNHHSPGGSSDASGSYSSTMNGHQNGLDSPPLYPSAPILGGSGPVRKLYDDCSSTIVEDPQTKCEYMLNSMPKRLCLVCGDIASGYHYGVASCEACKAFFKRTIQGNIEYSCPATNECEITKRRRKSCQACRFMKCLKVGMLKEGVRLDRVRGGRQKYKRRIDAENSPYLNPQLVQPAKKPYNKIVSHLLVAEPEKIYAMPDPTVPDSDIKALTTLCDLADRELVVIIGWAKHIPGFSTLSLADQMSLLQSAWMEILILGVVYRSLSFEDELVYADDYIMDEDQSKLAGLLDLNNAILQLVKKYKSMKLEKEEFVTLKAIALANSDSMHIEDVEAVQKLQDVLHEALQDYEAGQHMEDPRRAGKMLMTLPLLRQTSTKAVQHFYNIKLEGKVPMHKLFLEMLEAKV
Method in brief: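 Exogenous NR-Gal4 chimera activity measured as reporter transcript induction after 24 h in transiently transfected HepG2 cells. RNA reverse-transcribed, PCR-amplified, 6-FAM-labelled and resolved by capillary electrophoresis; increase over DMSO baseline.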

Measured: AC50

CCCCCCc1ccc(N)cc1
active: [3] 11.6 µM
inactive: [1] | [2] | [4] | [5] | [6]

C=CC(=O)OCCC(F)(F)C(F)(F)C(F)(F)C(F)(F)C(F)(F)C(F)(F)C(F)(F)C(F)(F)F
active: [3] 11 µM
not listed: [6] | [9] | [10]
inactive: all other assays above

Cc1ccc(C(=O)c2ccccc2)cc1
inactive: [1] | [2] | [5] | [7] | [9]
active: [3] 27.8 µM

c1cnc2c(c1)ccc1cccnc12
inactive: [1] | [2] | [4] | [5] | [7] | [10] | [6]
active: [1] 161 µM | [5] 158 µM

CCOC(OCC)C(=O)c1ccccc1
active: [3] 32.2 µM
inactive: all other assays above

CCCCCCCCCCCCCCCC(=O)OC
inactive: [1] | [2] | [3] | [5] | [7] | [9]

Cc1cccc2c1ccc1ccccc12
active: [3] 11.2 µM
not listed: [8] | [9] | [10]
inactive: all other assays above

CCCCCCCCCCCCCCCCCC[N+](C)(C)Cc1ccccc1
active: [1] 50 µM
not listed: [7]
inactive: all other assays above

O=C(O)C(F)(F)OC(F)(F)C(F)(F)OC(F)(F)C(F)(F)OC(F)(F)C(F)(F)C(F)(F)C(F)(F)F
inactive: [2] | [3] | [4] | [7] | [9] | [10] | [6]
active: [1] 13.1 µM and 30 µM | [3] 26 µM | [5] 41.2 µM and 25.4 µM

CC(C)CCOCCC(C)C
not listed: [7] | [10]
inactive: all other assays above

O=C1OC(=O)c2cc(-c3ccc4c(c3)C(=O)OC4=O)ccc21
not listed: [4] | [6] | [10]
inactive: all other assays above

Oc1cccc2c(O)cccc12
active: [3] 11.1 µM
not listed: [4] | [7] | [8]
inactive: all other assays above

CCCCCCCCC(C)=O
not listed: [4] | [9] | [10]
inactive: all other assays above

C=CC(C)(CCC=C(C)C)OC(C)=O (stereo not drawn)
not listed: [4] | [10]
inactive: all other assays above

OCC(F)(F)C(F)(F)C(F)(F)C(F)(F)C(F)(F)C(F)(F)C(F)(F)C(F)(F)C(F)(F)C(F)(F)C(F)(F)F
active: [3] 62.3 µM
inactive: [1] | [2] | [5] | [6]

O=C(Nc1ccc(Cl)c(Cl)c1)c1cc(Cl)cc(Cl)c1O
inactive: [2] | [10] | [6]
active: [1] 2.27 µM | [3] 6.62 µM | [5] 1.72 µM | [8] 3.82 µM

C=COC(=O)C(C)(C)CCCCCC
active: [3] 41 µM
inactive: [1] | [2] | [5] | [6] | [8]

O=C(F)C(F)(F)C(F)(F)C(F)(F)C(=O)F
inactive: [1] | [2] | [3] | [5] | [9]

Clc1ccc(Nc2nnc(Cc3ccncc3)c3ccccc23)cc1
active: [1] 7.35 µM
not listed: [4] | [9] | [10]
inactive: all other assays above

CCC(C)c1nccnc1OC (stereo not drawn)
not listed: [3] | [8] | [10]
inactive: all other assays above

CC1COCc2cc3c(cc21)C(C)(C)C(C)C3(C)C (stereo not drawn)
inactive: [2] | [6] | [8]
active: [1] 50.7 µM | [3] 11.8 µM | [5] 73.4 µM

CCOC(=O)CN[C@@H](C(=O)N1CC[C@H]1C(=O)NCc1ccc(/C(N)=N/O)cc1)C1CCCCC1
not listed: [3] | [7]
inactive: all other assays above

CC[N+](CC)(CC)Cc1ccccc1
not listed: [3] | [7] | [8]
inactive: all other assays above

CC(C)(C)c1ccc(CCC=O)cc1
active: [3] 74 µM
not listed: [4] | [9] | [10]
inactive: all other assays above

CCN(CC)CC
not listed: [4] | [10]
inactive: all other assays above

FC(F)(F)N1C(F)(F)C(F)(F)OC(F)(F)C1(F)F
not listed: [4] | [7] | [10]
inactive: all other assays above

C=CC(=O)OCCC(F)(F)C(F)(F)C(F)(F)C(F)(F)C(F)(F)C(F)(F)F
active: [3] 12.8 µM
not listed: [4] | [7]
inactive: all other assays above

C=CCOCC(CO)(CO)CO
not listed: [4] | [9]
inactive: all other assays above
